# Laboratory results: the supplement of paper PMC13380429
# Legend:
# [1] = system: Vero E6 infected with SARS-CoV-2; experiment: morphology score (similarity to uninfected cells); higher = more like uninfected cells; details: 24 h
# [2] = system: Vero E6 infected with SARS-CoV-2; experiment: SARS-CoV-2 infection rate relative to infected DMSO; higher = more infection, active = 60 or less; details: 24 h
SMILES,morphology score [1],SARS-CoV-2 infection rate [2]
NCC(O)(CS(=O)(=O)O)c1ccc(Cl)cc1 (stereo unspecified) [2-hydroxysaclofen] (10 µM),0.266,84.5% (inactive)
CN(C(=O)Cc1ccc(Cl)c(Cl)c1)[C@H](CN1CCCC1)c1ccccc1 (10 µM),0.793,21.5% (active)
Cc1nnc(C(C)C)n1C1C[C@H]2CC[C@@H](C1)N2CC[C@H](NC(=O)C1CCC(F)(F)CC1)c1ccccc1 (stereo in doubt) [maraviroc] (10 µM),0.145,112% (inactive)
COc1ccc(O)c(C(C)(C)C)c1.COc1ccc(O)cc1C(C)(C)C [butylated-hydroxyanisole] (10 µM),-0.127,116% (inactive)
CC/C(=C(/c1ccc(OCCN(C)C)cc1)c1cccc(O)c1)c1ccccc1 [droloxifene] (10 µM),0.73,24% (active)
CC(C)(Oc1ccc(CCNC(=O)c2ccc(Cl)cc2)cc1)C(=O)O [bezafibrate] (10 µM),0.0236,104% (inactive)
Cc1c(Cl)cccc1S(=O)(=O)Nc1nc(NCCc2ccccc2)nc2c1CN(Cc1ccccc1)CC2 (10 µM),0.104,94.5% (inactive)
CCOC(=O)NNc1ccc(N(CC)CC(C)O)nn1 (stereo unspecified) [cadralazine] (10 µM),0.0865,108% (inactive)
CCCCCCCCC(=O)N[C@H](CN1CCCC1)[C@H](O)c1ccc2c(c1)OCCO2 (10 µM),0.393,71.5% (inactive)
O=C(O)CCCN1C(=O)c2cccc3cccc(c23)C1=O [isodibut] (10 µM),0.205,104% (inactive)
CCN(CC)CCN[C@@H](C(=O)OCCC(C)C)c1ccccc1 [camylofine-chlorhydrate] (10 µM),0.18,98% (inactive)
COc1cc(CNC(=O)CCCC/C=C/C(C)C)ccc1O [capsaicin] (10 µM),0.0697,107% (inactive)
C[N+]1(C)CCC(=C(c2ccccc2)c2ccccc2)CC1 [diphemanil] (10 µM),-0.00596,95.5% (inactive)
O=[N+]([O-])c1cncn1CCN1CCOCC1 [nimorazole] (10 µM),0.0962,91.5% (inactive)
S=C(S)N1CCCC1 [pyrrolidine-dithiocarbamate] (0.833333 µM),0.106,98% (inactive)
CC(=O)Nc1c(I)cc(I)c(C(=O)O)c1I [acetriazoic-acid] (10 µM),0.138,112% (inactive)
CC(C)/N=c1\cc2n(-c3ccc(Cl)cc3)c3ccccc3nc-2cc1Nc1ccc(Cl)cc1 [clofazimine] (10 µM),0.422,64% (inactive)
Oc1cc(O)cc(/C=C/c2ccc(O)c(O)c2)c1 [piceatannol] (10 µM),-0.206,112% (inactive)
C[N+]1([O-])[C@@H]2C[C@@H](OC(=O)[C@H](CO)c3ccccc3)C[C@H]1[C@@H]1O[C@@H]12 (stereo partly specified) [scopolamine-N-oxide] (10 µM),0.142,107% (inactive)
O=NO [sodium-nitrite] (10 µM),0.176,108% (inactive)
Cc1cc(-c2ccc(CC(=O)Nc3ccc(-c4cccnc4)cc3)cc2)ccn1 (10 µM),0.392,75.5% (inactive)

SMILES,morphology score [1],SARS-CoV-2 infection rate [2]
O=C(O)c1ccc(N2N=C(Cc3ccccc3)/C(=C\c3ccc(-c4ccccc4F)o3)C2=O)cc1 (10 µM),-0.0825,115% (inactive)
CN1CCC(NC(=O)c2cc(-c3c(O)cc(O)cc3Oc3ccc([N+](=O)[O-])cc3)on2)CC1 (0.833333 µM),0.247,95.5% (inactive)
O=C(Oc1ccccc1)c1ccccc1O [phenyl-salicylate] (10 µM),-0.0306,103% (inactive)
Nc1nc(Nc2ccccc2)nc2c1ncn2[C@@H]1O[C@H](CO)[C@@H](O)[C@H]1O (10 µM),0.144,102% (inactive)
CNCCC=C1c2ccccc2C=Cc2ccccc21 [norcyclobenzaprine] (10 µM),0.314,81% (inactive)
CN(C)C(=N)NCCC[C@H](N)C(=O)O [asymmetrical-dimethylarginine] (10 µM),0.217,95.5% (inactive)
COc1ccc(Cc2cnc(N)nc2N)cc1OC [diaveridine] (10 µM),0.191,101% (inactive)
CCCc1c(OCCCCc2nnn[nH]2)ccc(C(C)=O)c1O [tomelukast] (10 µM),-0.0661,110% (inactive)
OCc1ccccc1O [salicyl-alcohol] (10 µM),-0.0183,106% (inactive)
O=C1OC(OC(=O)c2cccnc2Nc2cccc(C(F)(F)F)c2)c2ccccc21 (stereo unspecified) [talniflumate] (10 µM),-0.0899,108% (inactive)
CC(Cc1cccc(C(F)(F)F)c1)NCCOC(=O)c1ccccc1 (stereo unspecified) [benfluorex] (10 µM),0.0298,104% (inactive)
OCCn1cc(-c2cnc3nnn(Cc4ccc5ncccc5c4)c3n2)cn1 (10 µM),-0.0332,99% (inactive)
O=C(O)[C@H]1CN(C/C=C/P(=O)(O)O)CCN1 [midafotel] (10 µM),0.0949,89% (inactive)
C[C@@H](O[C@H]1OCCN(Cc2n[nH]c(=O)[nH]2)[C@H]1c1ccc(F)cc1)c1cc(C(F)(F)F)cc(C(F)(F)F)c1 [aprepitant] (10 µM),0.0718,108% (inactive)
C[C@@H](NC(=O)c1ncnc(N)c1Cl)c1ncc(C(=O)Nc2cc(C(F)(F)F)c(Cl)cn2)s1 (10 µM),-0.0506,108% (inactive)
CC1Nc2ccc(Cl)cc2S(=O)(=O)N1 (stereo unspecified) (10 µM),0.135,100% (inactive)
COc1ccc(C[C@H]2NC[C@H](O)[C@H]2OC(C)=O)cc1 [anisomycin] (0.833333 µM),0.045,102% (inactive)
Nc1nc(N)nc(-c2cc(Cl)ccc2Cl)n1 [irsogladine] (10 µM),0.168,94.5% (inactive)
CCCC(C)C1(CC)C(=O)NC(=S)NC1=O (stereo unspecified) [thiopental] (10 µM),0.132,110% (inactive)
COc1ccc(-c2cc(=S)ss2)cc1 [anethole-trithione] (10 µM),0.0605,104% (inactive)
COc1ccc2c(O[C@@H]3C[C@H]4C(=O)N[C@]5(C(=O)NS(=O)(=O)C6CC6)C[C@H]5/C=C\CCCCN(C)C(=O)[C@@H]4C3)cc(-c3nc(C(C)C)cs3)nc2c1C [simeprevir] (10 µM),0.0609,88.5% (inactive)

SMILES,morphology score [1],SARS-CoV-2 infection rate [2]
O=C(O)c1cc(O)c2c(c1)C(=O)c1cccc(O)c1C2=O [rhein] (10 µM),0.272,99.5% (inactive)
COc1ccc2c3c1O[C@H]1C[C@@H](O)C=C[C@@]31CCN(C)C2 [galantamine] (10 µM),0.113,102% (inactive)
N=C(N)NCCN1CCCCCCC1 [guanethidine] (10 µM),-0.0499,109% (inactive)
CCCCOc1c(C(=O)c2c(F)cc(C)cc2F)c[nH]c2nncc1-2 (10 µM),0.383,104% (inactive)
CC(C)(C)c1[nH]cnc1/C=c1\[nH]c(=O)/c(=C/c2ccccc2)[nH]c1=O [plinabulin] (0.833333 µM),-0.0585,112% (inactive)
CC(=O)N1CCN(C)CC1 [1-acetyl-4-methylpiperazine] (10 µM),-0.0421,102% (inactive)
CCOC(=O)[C@@H](N)Cc1ccc(O)c(O)c1 [etilevodopa] (10 µM),-0.149,110% (inactive)
CON(C)C(=O)[C@H](O)[C@H](Cc1ccccc1)NC(=O)c1cc2cc(Cl)ccc2[nH]1 (10 µM),0.109,109% (inactive)
N=C(N)N [guanidine] (0.833333 µM),-0.293,118% (inactive)
Cc1cc(C(=O)NOCCO)c(Nc2ccc(I)cc2F)n(C)c1=O (10 µM),-0.0952,107% (inactive)
CN1[C@H]2C[C@H](OC(=O)[C@H](CO)c3ccccc3)C[C@@H]1[C@@H](O)C2 [anisodamine] (10 µM),-0.00951,116% (inactive)
N[C@@H](C(=O)O)c1ccc(C(=O)O)c(O)c1 (racemic) [4-carboxy-3-hydroxyphenylglycine-(RS)] (10 µM),0.126,101% (inactive)
COc1cccc(OC)c1OCCNC[C@H]1COc2ccccc2O1 (10 µM),0.138,108% (inactive)
CCOC(=O)c1cc(C#N)c(N2CCC(C(=O)NS(=O)(=O)Cc3ccccc3)CC2)nc1C (10 µM),0.128,108% (inactive)
C[n+]1c2cc(N)ccc2cc2ccc(N)cc21.Nc1ccc2cc3ccc(N)cc3nc2c1 [acriflavine] (0.833333 µM),0.32,108% (inactive)
c1ccc2c(c1)Sc1ccccc1N2C[C@H]1CN2CCC1CC2 [levomequitazine] (10 µM),0.0894,86% (inactive)
CO/N=C(\C(=O)N[C@@H]1C(=O)N2C(C(=O)O)=C(CSC(=O)c3ccco3)CS[C@H]12)c1csc(N)n1 (10 µM),0.156,104% (inactive)
CS(=O)(=O)c1ccc(-c2cn3ccccc3n2)cc1 [zolimidine] (10 µM),0.211,85% (inactive)
O=C(NCCN1CCCCC1)c1ccc(I)cc1 [N-[2-(piperidinylamino)ethyl]-4-iodobenzamide] (10 µM),0.317,91.5% (inactive)
CCOc1cc(N2CCC(O)CC2)ccc1Nc1ncc2c(n1)N(C)c1ccccc1C(=O)N2C (0.833333 µM),-0.0631,114% (inactive)
C[C@@]1(CO)[C@H](O)CC[C@@]2(C)[C@H]1CC[C@H]1C[C@@H]3C[C@@]12CC[C@]3(O)CO [aphidicolin] (0.833333 µM),-0.0875,106% (inactive)
